Measurements published in publication PMC7862700, “An all-to-all approach to the identification of sequence-specific readers for epigenetic DNA modifications on cytosine”.

Legend:
Assay in all cases: DAPPL (digital affinity profiling via proximity ligation, sequencing); 10 mM Tris-HCl pH 7.5, 50 mM NaCl, 1 mM DTT, 4% glycerol, room temperature, 30 min; GST-TFs on glutathione beads, 16-mer random dsDNA library, 0.1% formaldehyde crosslink after washing; high values mean tight binding
Details in all cases: protein: recombinant; tags: N-terminal GST; dsDNA, one strand shown
[1] = molecular target: T1, FLI1 (Homo sapiens, UniProt Q01543 1-452)
T1 sequence: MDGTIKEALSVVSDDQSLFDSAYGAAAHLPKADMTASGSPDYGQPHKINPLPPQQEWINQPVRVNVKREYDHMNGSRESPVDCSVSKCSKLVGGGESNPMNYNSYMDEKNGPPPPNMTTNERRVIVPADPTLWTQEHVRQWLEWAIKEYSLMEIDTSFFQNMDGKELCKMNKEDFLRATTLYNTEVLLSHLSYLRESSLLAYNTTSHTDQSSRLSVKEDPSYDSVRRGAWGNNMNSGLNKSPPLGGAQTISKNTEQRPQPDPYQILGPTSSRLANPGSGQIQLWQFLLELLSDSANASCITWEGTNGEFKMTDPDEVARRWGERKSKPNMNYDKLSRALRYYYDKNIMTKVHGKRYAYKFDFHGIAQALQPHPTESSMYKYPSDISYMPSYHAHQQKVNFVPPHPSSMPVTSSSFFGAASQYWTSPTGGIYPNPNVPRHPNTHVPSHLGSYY
In short: (§1)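 Human transcription factors fused to GST were expressed in yeast, captured on glutathione beads, given DNA barcodes and pooled with a GST-only negative control. Pools were incubated with 200 nmole of a 16-mer random double-stranded DNA library in Tris/NaCl/DTT/glycerol buffer at room temperature for 30 min. They were then washed, crosslinked with 0.1% formaldehyde, proximity-ligated (BsaI/T4 ligase, 1 h, 37 °C), PCR-amplified and sequenced on an Illumina NextSeq500. Binding signal is each 6-mer's read frequency for a factor divided by its frequency for the GST control.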

[2] = molecular target: T2, ERG (Homo sapiens, UniProt P11308 1-479)
T2 sequence: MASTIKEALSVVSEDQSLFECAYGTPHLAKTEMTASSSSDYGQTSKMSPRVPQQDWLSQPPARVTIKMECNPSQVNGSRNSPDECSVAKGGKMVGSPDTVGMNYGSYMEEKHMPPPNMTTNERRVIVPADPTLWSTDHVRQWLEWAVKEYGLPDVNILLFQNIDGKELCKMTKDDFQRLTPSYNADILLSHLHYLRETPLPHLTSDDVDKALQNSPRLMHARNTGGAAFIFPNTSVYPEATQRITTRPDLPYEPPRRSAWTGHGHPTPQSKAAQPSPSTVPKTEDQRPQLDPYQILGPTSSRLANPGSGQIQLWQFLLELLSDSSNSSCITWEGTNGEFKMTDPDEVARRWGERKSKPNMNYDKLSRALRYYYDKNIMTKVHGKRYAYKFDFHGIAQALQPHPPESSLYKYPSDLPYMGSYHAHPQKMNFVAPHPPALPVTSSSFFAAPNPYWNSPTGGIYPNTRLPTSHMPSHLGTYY
In short: as §1

[3] = molecular target: SPIB (Homo sapiens, UniProt Q01892 1-262)
Chain of SPIB (Q01892 whole entry): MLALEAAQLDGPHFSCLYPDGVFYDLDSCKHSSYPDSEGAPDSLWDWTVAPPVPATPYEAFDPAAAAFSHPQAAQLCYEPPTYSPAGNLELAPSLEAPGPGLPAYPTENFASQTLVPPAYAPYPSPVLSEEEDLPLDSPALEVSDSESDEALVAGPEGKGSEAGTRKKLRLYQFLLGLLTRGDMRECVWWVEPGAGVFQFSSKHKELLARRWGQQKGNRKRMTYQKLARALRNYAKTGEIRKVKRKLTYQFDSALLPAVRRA
In short: as §1

[4] = molecular target: T3, ELK3 (Homo sapiens, UniProt P41970 1-407)
T3 sequence: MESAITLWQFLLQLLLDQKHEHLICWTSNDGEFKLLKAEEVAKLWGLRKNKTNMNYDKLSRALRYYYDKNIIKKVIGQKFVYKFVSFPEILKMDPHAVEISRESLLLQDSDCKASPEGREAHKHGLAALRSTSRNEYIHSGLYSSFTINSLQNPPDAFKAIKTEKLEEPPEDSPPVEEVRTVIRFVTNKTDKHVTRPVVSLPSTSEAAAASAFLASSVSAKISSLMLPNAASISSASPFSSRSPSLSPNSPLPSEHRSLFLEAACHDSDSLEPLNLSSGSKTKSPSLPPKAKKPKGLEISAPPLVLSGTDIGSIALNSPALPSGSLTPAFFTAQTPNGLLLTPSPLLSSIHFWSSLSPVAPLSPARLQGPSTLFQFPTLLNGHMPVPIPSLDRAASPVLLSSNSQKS
In short: as §1

[5] = molecular target: T4, SPIC (Homo sapiens, UniProt Q8N5J4 1-248)
T4 sequence: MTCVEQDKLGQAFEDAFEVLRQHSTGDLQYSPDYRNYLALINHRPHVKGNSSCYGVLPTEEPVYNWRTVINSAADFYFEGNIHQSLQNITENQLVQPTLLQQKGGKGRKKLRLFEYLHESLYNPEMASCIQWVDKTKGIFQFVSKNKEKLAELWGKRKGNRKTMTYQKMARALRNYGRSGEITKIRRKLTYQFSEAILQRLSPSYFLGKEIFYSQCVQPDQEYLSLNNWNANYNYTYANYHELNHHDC
In short: as §1

[6] = molecular target: ELF4 (Homo sapiens, UniProt Q99607 1-663)
Chain of ELF4 (Q99607 whole entry): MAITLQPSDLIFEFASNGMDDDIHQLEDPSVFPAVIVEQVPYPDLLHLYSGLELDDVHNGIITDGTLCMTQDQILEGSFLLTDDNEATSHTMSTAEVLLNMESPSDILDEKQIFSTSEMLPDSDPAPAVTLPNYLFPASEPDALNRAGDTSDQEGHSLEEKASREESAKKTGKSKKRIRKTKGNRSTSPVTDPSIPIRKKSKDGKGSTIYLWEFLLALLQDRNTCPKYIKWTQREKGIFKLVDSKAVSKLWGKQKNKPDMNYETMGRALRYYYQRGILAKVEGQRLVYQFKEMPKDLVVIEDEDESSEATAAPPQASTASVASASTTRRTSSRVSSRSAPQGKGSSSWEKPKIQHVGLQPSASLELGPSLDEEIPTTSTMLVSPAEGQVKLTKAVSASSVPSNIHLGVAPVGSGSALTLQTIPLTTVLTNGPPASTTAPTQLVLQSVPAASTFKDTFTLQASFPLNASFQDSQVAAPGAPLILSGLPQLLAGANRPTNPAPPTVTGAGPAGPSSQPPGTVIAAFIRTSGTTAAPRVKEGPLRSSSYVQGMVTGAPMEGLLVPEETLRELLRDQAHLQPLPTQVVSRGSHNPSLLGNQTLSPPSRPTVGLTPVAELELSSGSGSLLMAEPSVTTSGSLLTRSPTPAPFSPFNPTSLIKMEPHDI
In short: as §1

[7] = molecular target: T5, ELK4 (Homo sapiens, UniProt P28324-2 1-405)
T5 sequence: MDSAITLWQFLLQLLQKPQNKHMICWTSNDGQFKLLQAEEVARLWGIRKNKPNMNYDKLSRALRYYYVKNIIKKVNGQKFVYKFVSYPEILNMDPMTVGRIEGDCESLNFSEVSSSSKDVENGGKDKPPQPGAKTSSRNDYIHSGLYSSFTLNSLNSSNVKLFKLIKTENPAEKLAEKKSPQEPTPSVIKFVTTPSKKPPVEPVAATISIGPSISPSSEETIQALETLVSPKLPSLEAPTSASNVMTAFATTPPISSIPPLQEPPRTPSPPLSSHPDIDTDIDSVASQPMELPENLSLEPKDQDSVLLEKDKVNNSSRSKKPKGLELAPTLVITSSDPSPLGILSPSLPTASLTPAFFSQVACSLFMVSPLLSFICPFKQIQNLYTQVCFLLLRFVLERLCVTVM
In short: as §1

[8] = molecular target: T6, ETV2 (Homo sapiens, UniProt O00321 1-342)
T6 sequence: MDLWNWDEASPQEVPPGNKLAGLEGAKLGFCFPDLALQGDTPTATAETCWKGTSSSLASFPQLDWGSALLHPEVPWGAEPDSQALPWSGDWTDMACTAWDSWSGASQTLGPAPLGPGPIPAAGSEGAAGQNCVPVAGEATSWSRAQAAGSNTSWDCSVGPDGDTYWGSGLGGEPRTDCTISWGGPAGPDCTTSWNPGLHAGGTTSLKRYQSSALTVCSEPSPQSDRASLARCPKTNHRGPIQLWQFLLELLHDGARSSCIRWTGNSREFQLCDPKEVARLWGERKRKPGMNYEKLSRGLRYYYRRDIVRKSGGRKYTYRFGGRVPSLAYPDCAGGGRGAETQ
In short: as §1

[9] = molecular target: T7, ELF3 (Homo sapiens, UniProt P78545 1-371)
T7 sequence: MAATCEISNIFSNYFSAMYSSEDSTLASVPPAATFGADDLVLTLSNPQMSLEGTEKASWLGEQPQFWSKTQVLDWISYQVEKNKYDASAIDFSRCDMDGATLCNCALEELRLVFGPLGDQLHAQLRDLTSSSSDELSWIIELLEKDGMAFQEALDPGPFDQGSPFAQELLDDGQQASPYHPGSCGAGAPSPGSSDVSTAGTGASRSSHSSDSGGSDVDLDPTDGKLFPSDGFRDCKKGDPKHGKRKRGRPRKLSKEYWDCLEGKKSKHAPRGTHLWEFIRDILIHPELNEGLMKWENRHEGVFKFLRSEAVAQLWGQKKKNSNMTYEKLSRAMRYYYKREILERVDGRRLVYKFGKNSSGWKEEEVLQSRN
In short: as §1

[10] = molecular target: ETV1 (Homo sapiens, UniProt P50549 1-477)
Chain of ETV1 (P50549 whole entry): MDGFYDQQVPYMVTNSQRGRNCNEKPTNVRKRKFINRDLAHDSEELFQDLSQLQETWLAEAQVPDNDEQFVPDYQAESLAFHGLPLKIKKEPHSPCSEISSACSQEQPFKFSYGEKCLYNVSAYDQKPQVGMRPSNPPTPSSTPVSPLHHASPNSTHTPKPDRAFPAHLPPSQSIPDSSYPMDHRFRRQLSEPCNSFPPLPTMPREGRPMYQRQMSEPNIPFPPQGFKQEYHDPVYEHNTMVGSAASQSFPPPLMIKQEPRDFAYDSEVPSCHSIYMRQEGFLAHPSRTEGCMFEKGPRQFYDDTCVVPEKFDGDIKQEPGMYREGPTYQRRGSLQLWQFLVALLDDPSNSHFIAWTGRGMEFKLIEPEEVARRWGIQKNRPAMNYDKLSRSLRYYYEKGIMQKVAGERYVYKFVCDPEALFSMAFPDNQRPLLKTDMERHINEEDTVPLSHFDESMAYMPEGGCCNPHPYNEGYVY
In short: as §1

[11] = molecular target: T8, ERF (Homo sapiens, UniProt P50548 1-548)
T8 sequence: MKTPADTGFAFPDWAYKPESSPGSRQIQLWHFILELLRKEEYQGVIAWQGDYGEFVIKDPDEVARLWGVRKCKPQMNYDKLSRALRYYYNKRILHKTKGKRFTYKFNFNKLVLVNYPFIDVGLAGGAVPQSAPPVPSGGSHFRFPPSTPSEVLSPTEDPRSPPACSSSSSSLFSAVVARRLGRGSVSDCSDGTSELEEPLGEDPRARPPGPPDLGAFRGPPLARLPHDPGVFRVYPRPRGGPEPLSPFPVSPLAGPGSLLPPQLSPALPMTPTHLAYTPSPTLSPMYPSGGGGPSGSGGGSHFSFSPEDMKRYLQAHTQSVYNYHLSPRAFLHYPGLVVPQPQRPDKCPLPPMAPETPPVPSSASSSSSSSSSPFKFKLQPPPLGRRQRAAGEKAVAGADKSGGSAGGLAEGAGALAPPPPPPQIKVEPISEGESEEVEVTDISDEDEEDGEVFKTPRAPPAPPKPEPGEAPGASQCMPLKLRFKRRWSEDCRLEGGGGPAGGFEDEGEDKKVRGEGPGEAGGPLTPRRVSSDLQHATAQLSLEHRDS
In short: as §1

[12] = molecular target: T9, ETV3L (Homo sapiens, UniProt Q6ZN32 1-361)
T9 sequence: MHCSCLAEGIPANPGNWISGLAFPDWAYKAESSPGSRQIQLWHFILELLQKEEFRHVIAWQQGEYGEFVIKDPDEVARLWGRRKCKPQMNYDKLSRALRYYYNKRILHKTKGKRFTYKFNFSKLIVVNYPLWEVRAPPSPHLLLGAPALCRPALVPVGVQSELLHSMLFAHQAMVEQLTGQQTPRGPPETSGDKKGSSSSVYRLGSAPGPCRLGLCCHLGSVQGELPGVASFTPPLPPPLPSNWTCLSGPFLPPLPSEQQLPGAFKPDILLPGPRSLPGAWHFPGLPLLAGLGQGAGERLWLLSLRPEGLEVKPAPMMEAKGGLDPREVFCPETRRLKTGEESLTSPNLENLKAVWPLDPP
In short: as §1

[13] = molecular target: T10, ETV7 (Homo sapiens, UniProt Q9Y603 1-341)
T10 sequence: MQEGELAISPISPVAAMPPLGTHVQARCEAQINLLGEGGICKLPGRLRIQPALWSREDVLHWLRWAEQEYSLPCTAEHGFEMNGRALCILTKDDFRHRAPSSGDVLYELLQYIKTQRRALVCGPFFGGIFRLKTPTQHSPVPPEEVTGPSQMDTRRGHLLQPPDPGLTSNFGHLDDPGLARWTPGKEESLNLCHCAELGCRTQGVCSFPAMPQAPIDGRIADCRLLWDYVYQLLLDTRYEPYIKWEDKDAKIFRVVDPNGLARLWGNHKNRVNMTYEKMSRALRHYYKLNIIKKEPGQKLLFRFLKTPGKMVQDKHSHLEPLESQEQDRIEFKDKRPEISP
In short: as §1

[14] = molecular target: T11, ETV3 (Homo sapiens, UniProt P41162-2 1-143)
T11 sequence: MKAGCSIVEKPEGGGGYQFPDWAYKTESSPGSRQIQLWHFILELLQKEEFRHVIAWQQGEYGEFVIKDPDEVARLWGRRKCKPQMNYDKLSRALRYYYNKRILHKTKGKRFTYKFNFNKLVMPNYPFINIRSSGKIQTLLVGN
In short: as §1

[15] = molecular target: ETV6 (Homo sapiens, UniProt P41212 1-452)
Chain of ETV6 (P41212 whole entry): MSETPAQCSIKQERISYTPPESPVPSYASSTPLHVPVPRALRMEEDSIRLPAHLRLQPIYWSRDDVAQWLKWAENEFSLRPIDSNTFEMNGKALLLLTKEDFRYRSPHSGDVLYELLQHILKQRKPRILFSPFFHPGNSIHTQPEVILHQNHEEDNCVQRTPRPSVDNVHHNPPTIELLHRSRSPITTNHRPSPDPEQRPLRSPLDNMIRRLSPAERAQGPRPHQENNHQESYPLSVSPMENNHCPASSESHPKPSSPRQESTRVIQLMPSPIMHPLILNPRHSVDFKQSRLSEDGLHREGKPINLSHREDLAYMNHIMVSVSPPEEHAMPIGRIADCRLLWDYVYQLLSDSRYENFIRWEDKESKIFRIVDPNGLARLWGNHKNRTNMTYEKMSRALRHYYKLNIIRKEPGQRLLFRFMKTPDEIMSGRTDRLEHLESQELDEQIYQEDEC
In short: as §1

In the case of TCGAGC, the binding signal [1] is reported as 1.02 fold enrichment (6-mer frequency, TF over GST control), the binding signal [2] is reported as 1.03 fold enrichment (6-mer frequency, TF over GST control) and the binding signal [3] is reported as 1.1 fold enrichment (6-mer frequency, TF over GST control). For the same sequence, the binding signal [4] was 1.01 fold enrichment (6-mer frequency, TF over GST control), the binding signal [5] was 1.04 fold enrichment (6-mer frequency, TF over GST control) and the binding signal [6] was 1.03 fold enrichment (6-mer frequency, TF over GST control). For the same sequence, the binding signal [7] was 1.11 fold enrichment (6-mer frequency, TF over GST control), the binding signal [8] was 1.04 fold enrichment (6-mer frequency, TF over GST control) and the binding signal [9] was 1 fold enrichment (6-mer frequency, TF over GST control). The binding signal [10] was 1.08 fold enrichment (6-mer frequency, TF over GST control), the binding signal [11] was 1.03 fold enrichment (6-mer frequency, TF over GST control) and the binding signal [12] was 1.15 fold enrichment (6-mer frequency, TF over GST control). For the same sequence, the binding signal [13] was 1.09 fold enrichment (6-mer frequency, TF over GST control), the binding signal [14] was 1.03 fold enrichment (6-mer frequency, TF over GST control) and the binding signal [15] was 1.02 fold enrichment (6-mer frequency, TF over GST control).
